Data reported in PubChem BioAssay AID1159580 (chemical genetic matrix, 2015).
Screen size: about 5,500 compounds; about 2,000 (36%) were called active. Inconclusive results (about 18%) are left out. No stated cut-off is given here; in the data, active means normalized growth mostly below about 0.91 (no sharp cut-off); inconclusive means no clear call, values can overlap the other calls; inactive means mostly above about 0.92. The list shows a part of the results.

Experiment: chemical genetic growth profiling, strain panel (AID 1159580);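 further: tested at 20 µM; growth read once vehicle control cultures reached saturation at 30 °C; 1 = growth at the plate median or of vehicle wells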
Conditions: growth OD

Measured: normalized growth

C[C@]12CCC3c4ccc(O)cc4CCC3C1CC[C@@H]2OC(=O)CCC1CCCC1 (stereo not given in full)
inactive: S. cerevisiae deletion strains, locus YJR075W, strain HOC1, stronger effect = lower value 0.988 | S. cerevisiae deletion strains, locus YKL009W, strain mrt4, stronger effect = lower value 0.986 | S. cerevisiae deletion strains, locus YKL068W, stronger effect = lower value 0.991 | S. cerevisiae deletion strains, locus YKL085W, strain MDH1 (second series), stronger effect = lower value 0.998 | S. cerevisiae deletion strains, locus YKL085W, strain MDH1, stronger effect = lower value 0.998 | S. cerevisiae deletion strains, locus YKL160W, strain elf1, stronger effect = lower value 1.03 | S. cerevisiae deletion strains, locus YKL190W, strain CNB1, stronger effect = lower value 0.992 | S. cerevisiae deletion strains, locus YKR001C, strain vps1, stronger effect = lower value 0.973 | S. cerevisiae deletion strains, locus YKR026C, strain gcn3, stronger effect = lower value 1.01 | S. cerevisiae deletion strains, locus YKR091W, strain srl3, stronger effect = lower value 1.02 | S. cerevisiae deletion strains, locus YLL001W, strain dnm1, stronger effect = lower value 1.03 | S. cerevisiae deletion strains, locus YLL026W, stronger effect = lower value 1.01 | S. cerevisiae deletion strains, locus YLL041C, strain sdh2, stronger effect = lower value 1 | S. cerevisiae deletion strains, locus YLR027C, strain aat2, stronger effect = lower value 0.995 | S. cerevisiae deletion strains, locus YLR039C, strain RIC1, stronger effect = lower value 0.984 | S. cerevisiae deletion strains, locus YLR058C, strain SHM2, stronger effect = lower value 0.991 | S. cerevisiae deletion strains, locus YLR102C, strain apc9, stronger effect = lower value 1.01 | S. cerevisiae deletion strains, locus YLR113W, strain HOG1, stronger effect = lower value 1.06 | S. cerevisiae deletion strains, locus YLR221C, strain rsa3, stronger effect = lower value 1.02 | S. cerevisiae deletion strains, locus YLR258W, strain gsy2, stronger effect = lower value 1.01 | S. cerevisiae deletion strains, locus YLR262C, strain YPT6 (second series), stronger effect = lower value 1.02 | S. cerevisiae deletion strains, locus YLR262C, strain YPT6, stronger effect = lower value 0.897 | S. cerevisiae deletion strains, locus YLR268W, strain sec22, stronger effect = lower value 0.993 | S. cerevisiae deletion strains, locus YLR320W, strain mms22, stronger effect = lower value 1.03 | S. cerevisiae deletion strains, locus YLR330W, strain CHS5, stronger effect = lower value 0.984 | S. cerevisiae deletion strains, locus YLR342W, strain FKS1 (second series), stronger effect = lower value 1 | S. cerevisiae deletion strains, locus YLR342W, strain FKS1, stronger effect = lower value 1.01 | S. cerevisiae deletion strains, locus YLR357W, strain rsc2, stronger effect = lower value 1.03 | S. cerevisiae deletion strains, locus YLR370C, strain arc18, stronger effect = lower value 1.02 | S. cerevisiae deletion strains, locus YLR371W, strain rom2, stronger effect = lower value 1.03 | S. cerevisiae deletion strains, locus YLR384C, strain iki3, stronger effect = lower value 1 | S. cerevisiae deletion strains, locus YLR418C, strain cdc73, stronger effect = lower value 1.03 | S. cerevisiae deletion strains, locus YML016C, strain PPZ1, stronger effect = lower value 0.988 | S. cerevisiae deletion strains, locus YML032C, strain rad52, stronger effect = lower value 0.986 | S. cerevisiae deletion strains, locus YML120C, strain ndi1, stronger effect = lower value 1.03 | S. cerevisiae deletion strains, locus YML124C, strain tub3, stronger effect = lower value 0.991 | S. cerevisiae deletion strains, locus YMR058W, strain fet3, stronger effect = lower value 1.01 | S. cerevisiae deletion strains, locus YMR078C, strain ctf18, stronger effect = lower value 1.01 | S. cerevisiae deletion strains, locus YMR125W, strain sto1, stronger effect = lower value 1.02 | S. cerevisiae deletion strains, locus YMR129W, stronger effect = lower value 1.02 | S. cerevisiae deletion strains, locus YMR205C, strain PFK2, stronger effect = lower value 1.01 | S. cerevisiae deletion strains, locus YMR223W, strain ubp8, stronger effect = lower value 1.04 | S. cerevisiae deletion strains, locus YMR231W, strain pep5, stronger effect = lower value 1 | S. cerevisiae deletion strains, locus YMR307W, strain GAS1, stronger effect = lower value 0.998 | S. cerevisiae deletion strains, locus YNL067W, strain RPL9B, stronger effect = lower value 0.988 | S. cerevisiae deletion strains, locus YNL071W, strain lat1, stronger effect = lower value 1.01 | S. cerevisiae deletion strains, locus YNL128W, strain TEP1, stronger effect = lower value 0.976 | S. cerevisiae deletion strains, locus YNL183C, strain NPR1, stronger effect = lower value 0.982 | S. cerevisiae deletion strains, locus YNL209W, strain ssb2, stronger effect = lower value 1.01 | S. cerevisiae deletion strains, locus YNL233W, strain BNI4, stronger effect = lower value 0.993 | S. cerevisiae deletion strains, locus YNL248C, strain rpa49, stronger effect = lower value 1.02 | S. cerevisiae deletion strains, locus YNL250W, strain rad50, stronger effect = lower value 1.01 | S. cerevisiae deletion strains, locus YNL271C, strain bni1, stronger effect = lower value 0.999 | S. cerevisiae deletion strains, locus YNL298W, strain CLA4, stronger effect = lower value 0.999 | S. cerevisiae deletion strains, locus YNL307C, strain MCK1, stronger effect = lower value 0.996 | S. cerevisiae deletion strains, locus YNL322C, strain KRE1 (second series), stronger effect = lower value 1.04 | S. cerevisiae deletion strains, locus YNL322C, strain KRE1, stronger effect = lower value 0.998 | S. cerevisiae deletion strains, locus YNR049C, strain mso1, stronger effect = lower value 1.03 | S. cerevisiae deletion strains, locus YNR052C, strain pop2, stronger effect = lower value 1.01 | S. cerevisiae deletion strains, locus YOL006C, strain TOP1, stronger effect = lower value 0.976 | S. cerevisiae deletion strains, locus YOL012C, strain htz1 1.23 | S. cerevisiae deletion strains, locus YOL147C, strain pex11, stronger effect = lower value 1.01 | S. cerevisiae deletion strains, locus YOR001W, strain rrp6, stronger effect = lower value 0.995 | S. cerevisiae deletion strains, locus YOR061W, strain CKA2, stronger effect = lower value 0.969 | S. cerevisiae deletion strains, locus YOR069W, strain VPS5, stronger effect = lower value 0.994 | S. cerevisiae deletion strains, locus YOR070C, strain gyp1, stronger effect = lower value 1.02 | S. cerevisiae deletion strains, locus YOR080W, strain dia2, stronger effect = lower value 0.998 | S. cerevisiae deletion strains, locus YOR083W, strain WHI5, stronger effect = lower value 1.05 | S. cerevisiae deletion strains, locus YOR106W, strain vam3, stronger effect = lower value 1.04 | S. cerevisiae deletion strains, locus YOR136W, strain idh2, stronger effect = lower value 0.991 | S. cerevisiae deletion strains, locus YOR144C, strain elg1, stronger effect = lower value 0.992 | S. cerevisiae deletion strains, locus YOR184W, strain ser1, stronger effect = lower value 0.99 | S. cerevisiae deletion strains, locus YOR231W, strain MKK1, stronger effect = lower value 1.07 | S. cerevisiae deletion strains, locus YOR265W, strain rbl2, stronger effect = lower value 1.01 | S. cerevisiae deletion strains, locus YOR270C, strain vph1, stronger effect = lower value 1.06 | S. cerevisiae deletion strains, locus YOR290C, strain snf2, stronger effect = lower value 0.986 | S. cerevisiae deletion strains, locus YOR316C, strain cot1, stronger effect = lower value 0.989 | S. cerevisiae deletion strains, locus YPL051W, strain arl3, stronger effect = lower value 1.01 | S. cerevisiae deletion strains, locus YPL055C, strain LGE1, stronger effect = lower value 0.994 | S. cerevisiae deletion strains, locus YPL078C, strain atp4, stronger effect = lower value 1.04 | S. cerevisiae deletion strains, locus YPL106C, strain sse1, stronger effect = lower value 1.05 | S. cerevisiae deletion strains, locus YPL240C, strain hsp82, stronger effect = lower value 0.996 | S. cerevisiae deletion strains, locus YPL241C, strain CIN2, stronger effect = lower value 0.979 | S. cerevisiae deletion strains, locus YPL256C, strain CLN2, stronger effect = lower value 1.03 | S. cerevisiae deletion strains, locus YPR119W, strain clb2, stronger effect = lower value 1 | S. cerevisiae deletion strains, locus YPR141C, strain kar3, stronger effect = lower value 0.996 | S. cerevisiae deletion strains, locus YPR163C, strain tif3, stronger effect = lower value 1 | S. cerevisiae deletion strains, locus YPR167C, strain met16, stronger effect = lower value 0.997 | S. cerevisiae deletion strains, strain wtn01, stronger effect = lower value 1.01 | S. cerevisiae strains, strain wild type, stronger effect = lower value 0.973
